aGal spleen mod – inhibitors or activators of human alpha-galactosidase in spleen homogenate; P06280; human spleen homogenate, 4MU-alpha-Gal fluorescence, 40 min; Potency, µM (series often up to 80 µM), actives largely listed as inhibitors; 240,000 tested, 0.008% active; AID 2107
Target sequence (P06280 32-429 limits assumed): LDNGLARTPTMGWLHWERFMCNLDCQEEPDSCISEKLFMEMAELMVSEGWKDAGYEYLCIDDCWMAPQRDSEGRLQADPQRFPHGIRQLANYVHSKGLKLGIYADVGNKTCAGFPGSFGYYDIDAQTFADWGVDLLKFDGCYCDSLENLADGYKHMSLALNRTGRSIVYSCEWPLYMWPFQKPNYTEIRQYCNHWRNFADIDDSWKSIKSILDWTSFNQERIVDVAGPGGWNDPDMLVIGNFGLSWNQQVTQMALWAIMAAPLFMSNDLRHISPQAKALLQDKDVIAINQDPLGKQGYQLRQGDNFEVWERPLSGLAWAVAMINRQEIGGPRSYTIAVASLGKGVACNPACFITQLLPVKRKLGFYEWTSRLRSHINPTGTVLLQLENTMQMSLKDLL
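Human spleen homogenate (1 ug) as enzyme source, 4-methylumbelliferyl-alpha-D-galactopyranoside 1 mM final, citrate/phosphate pH 5.0 with 0.01% Tween-20. Compounds 40 min at 37C, NaOH/glycine stop; fluorescence Ex 365/Em 440, Hill-fit AC50.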
HPGD inh – inhibitors of human 15-hydroxyprostaglandin dehydrogenase (HPGD) | P15428 | purified HPGD, NADH fluorescence kinetic, PGE2 substrate | Potency, µM, usual class: inhibitors | 150,000 tested, 4.3% active | AID 894; active = well fitted inhibition curve with a large enough effect, not every such curve was filed as active; inconclusive = small, poorly fitted or top-dose-only effect, or another doubt; inactive = no such curve, though single readings can be large or run the other way
Target sequence (P15428 whole entry, looked up): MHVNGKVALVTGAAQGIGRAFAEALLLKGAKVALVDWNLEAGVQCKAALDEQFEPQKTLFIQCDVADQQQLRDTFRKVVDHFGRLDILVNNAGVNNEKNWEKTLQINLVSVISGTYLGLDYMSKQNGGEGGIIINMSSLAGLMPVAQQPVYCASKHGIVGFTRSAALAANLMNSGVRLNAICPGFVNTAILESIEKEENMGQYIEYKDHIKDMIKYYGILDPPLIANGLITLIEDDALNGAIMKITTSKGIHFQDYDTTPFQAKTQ
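NADH formation kinetics: reaction with 30 uM PGE2 and 1 mM NAD+ (final), 20 nM enzyme, Tris-HCl pH 8 with Tween 20, after 15 min compound preincubation at room temperature. Fluorescence change, last versus first of five reads.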
ALDH1A1 inh – inhibitors of human aldehyde dehydrogenase 1A1 | 220,000 tested, 7.3% active | P00352 | Potency, µM (highest dose often 75.3 µM), actives largely listed as inhibitors | Purified ALDH1A1, NADH fluorescence, propionaldehyde substrate; active = well fitted inhibition curve with a large enough effect, not every such curve was filed as active; inconclusive = small, poorly fitted or top-dose-only effect, or another doubt; inactive = no such curve, though single readings can be large or run the other way
GLA inh pH 4.5 – alpha-galactosidase A (human) inhibition, pH 4.5 | P06280 | purified enzyme, 4-MU-alpha-Gal fluorescence, pH 4.5 | activity change, negative = inhibition, % at 105 µM | 230,000 tested, under 10 active | AID 1467
PNC assembly inh – blocks assembly of the perinucleolar compartment | 140,000 tested, 3.1% active | activity change (PNC), negative = inhibition, % at 10 µM | AID 2417 | PC3M PTB-GFP, PNC prevalence imaging, 16 h; hits give low values;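 active = readout at or below -70, meaning at least 70% loss of cells showing the perinucleolar compartment, a nuclear body marking cancer cells; inconclusive = readout between -30 and a set limit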
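Read-out is percentage of cells bearing a perinucleolar compartment, from automated 20x imaging of fixed, Hoechst-stained PC3M PTB-GFP cells. Cells were seeded 4 h, then exposed 16 h to compound (23 nl of library stock) in duplicate plates.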
ALOX12 inhib – 12-hLO (ALOX12) enzyme inhibition; purified 12-hLO, xylenol orange hydroperoxide absorbance; 150,000 tested, 0.12% active; P18054; Potency, µM (highest dose often 57.1 µM), hits mostly inhibitors; note: nearly all actives have a fitted effect of over 55% in size
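Hydroperoxide formation by human 12-lipoxygenase from 40 uM arachidonic acid was followed colorimetrically via ferric-xylenol orange complex, using the 573/405 nm absorbance ratio. Enzyme concentration was 150 nM, with 30 min reaction at room temperature.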
Numbers stand for hits; 0 = inactive; ? = inconclusive; - = no result shown; [ ] = dose if it differs, or a comment. Most compounds without a hit are left out; they make up all but 10% or so of the library. Unless noted, calls come from the whole dose curve; as a rule, active = well fitted curve in the direction sought with a large enough effect; inconclusive = small, poorly fitted or top-dose-only effect, or another doubt; inactive = no such curve, though single readings can be large; an effect the other way counts as inactive or inconclusive.

SMILES	aGal spleen mod	HPGD inh	ALDH1A1 inh	GLA inh pH 4.5	PNC assembly inh	ALOX12 inhib
COc1cccc(CSc2nnc(CSc3nc4nc(C)cc(C)n4n3)s2)c1	0	16µM	?	0	0	0
COc1ccc(Oc2ncc3nc(-c4ccc(OC)cc4)c(=O)n(CCC#N)c3n2)cc1	0	0	?	-	-	0
COC(=O)Cc1c(C)[nH]n(-c2cc(Cl)cc(Cl)c2)c1=O	0	-	7.08µM	0	-	-
COC(CNC(=O)C1CCCN(S(=O)(=O)c2c(C)noc2/C=C/c2cccs2)C1)OC (configuration not stated)	0	-	0	0[21.1 µM]	-	-
CN(C)c1ccc(NC(=O)CSCc2nc3c(nnn3Cc3ccc(F)cc3)c(=O)[nH]2)cc1	0	22.4µM	10µM	0	0	0
C[C@H]1O[C@@H](O[C@H]2[C@@H](O)C[C@H](O[C@H]3[C@@H](O)C[C@H](O[C@H]4CC[C@@]5(C)[C@H](CC[C@@H]6[C@@H]5C[C@@H](O)[C@]5(C)[C@@H](C7=CC(=O)OC7)CC[C@]65O)C4)O[C@@H]3C)O[C@@H]2C)C[C@H](O)[C@@H]1O	?	0	0	0	-90	0
CCCOc1cccc(C(=O)NC(=S)Nc2cccc(C(F)(F)F)c2)c1	0	0	18µM	0	?	?
CC1=C(C#N)C(NC(=O)c2cccc(Cl)c2)(C(F)(F)F)C(=O)N1 (configuration not stated)	0	0	0	0	0	0
NNC(=O)c1sccc1OCc1ccc(Cl)cc1Cl	0	-	3.5µM	0	-	-
Cc1ccc(C(c2c(O)nc3n(c2=O)CCS3)c2c(O)nc3n(c2=O)CCS3)cc1	0	0	?	0	-81	0
CC(=O)c1cccc(NC(=S)NNC(=O)c2ccc(C)c([N+](=O)[O-])c2)c1	0	-	?	0	-	-
Cc1ccc(Cn2ccc(NC(=O)c3cc(-c4ccc5c(c4)OCO5)on3)n2)cc1	0	?	0	0	0	0
c1cnc2ccc(C(c3nnnn3C3CCCCC3)N3CCCCC3)cc2c1 (configuration not stated)	0	0	?	0	-100	0
CCOc1cc(NC(=S)Nc2ccccc2OC)c(OCC)cc1NC(=O)c1ccccc1C	0	?	?	0	-109	?
COCC(=O)N1CCC2(CCCN(c3ccncc3)C2)CC1	0	0	0	-	-	0
O=C1C(N2CCOCC2)=C(n2nnc3ccccc32)C(=O)c2ccccc21	0	?	1.3µM	0	0	0
O=C(O)[C@H](Cc1ccccc1)N1C(=O)c2ccccc2C1=O	-	0	?	-	-	0[11.4 µM]
N#Cc1ccc(C(=O)CSc2n[nH]c(=O)n2-c2cccnc2)cc1	0	-	?	0	-	-
CCOC(=O)C1CCCN(C(=S)Nc2ccc(OC)cc2)C1 (configuration not stated)	0	-	0	0	-	-
Cc1cc(C)c2c(N)c(C(=O)N3CCc4ccccc4C3)sc2n1	0	-	?	0	-	-
COc1ccc(C2=CC(c3ccc(F)cc3)n3nnnc3N2)cc1 (configuration not stated)	0	0	0	0	0	0
Cc1cc(S(=O)(=O)N2CCC(NC(=O)C34CC5CC(CC(C5)C3)C4)CC2)ccc1-n1cnnn1	0	0	?	0	0	0
Cc1ccc(-c2csc(N3N=C(c4ccccc4)/C(=C\c4ccc(N(C)C)cc4)C3=O)n2)cc1	0	0	3.5µM	0	0	0
COc1ccc(N2Cc3cccc(C(=O)NC(C)CCc4ccco4)c3C2=O)cc1 (configuration not stated)	0	?	25µM	0	0	0
CC(=O)Nc1ccc(C(=O)N/C(=C\c2ccccc2)C(=O)Nc2cccc(C(=O)O)c2)cc1	0	-	-	0	-	-
SMILES	aGal spleen mod	HPGD inh	ALDH1A1 inh	GLA inh pH 4.5	PNC assembly inh	ALOX12 inhib
CCn1c(SCC(=O)N/N=C/C=C/c2ccco2)nc2ccccc21	0	0	13µM	0	0	0
O=C(O)C1(C(=O)O)CCN(S(=O)(=O)c2ccccc2)CC1	-	0	0[13.5 µM]	-	-	0[11.4 µM]
COC(CNC(=O)c1ccc2c(c1)nc(C)n2-c1ccc(F)c(F)c1)OC	0	11.2µM	0	0	-91.0	0
c1coc(-c2ncc[nH]2)c1	0	0	18µM	0	-97	0
CCOC(=O)N/N=C/c1cn(Cc2ccc(Cl)cc2)c2ccccc12	0	0	0	0	-105	0
CCN(CC)CCCNC(=O)C1c2ccccc2C(=O)N(CCOC)C1c1ccc(F)cc1 (configuration not stated)	0	-	0	0	-	-
COc1ccc(CN2C(=O)c3c(c(C)n(C)c3C)C2C(=O)NC2CCC(C)CC2)cc1 (configuration not stated)	0	-	0.794µM	0	-	-
CCC(CC)COC(=O)C(C#N)c1nc2ccccc2nc1N1CCOCC1 (configuration not stated)	0	0	10µM	0	?	0
O=C(CCC(=O)OCC(=O)c1ccc(Cl)cc1Cl)Nc1cccc2cccnc12	0	0	28µM	0	0	0
COc1cccc(C2=NO[C@@H]3C(=O)N(c4ccc5c(c4)OCCO5)C(=O)[C@H]23)c1OC	0	0	0	0	0	0
CC1=C(C(N)=O)C(c2ccccc2F)NC(=O)N1 (configuration not stated)	0	0	0	0	?	0
Cc1nc2ccccc2c(=O)n1CC(=O)N1CCOCC1	0	0	0	0	-85	0
COCCNC(=O)c1ccc2c(c1)ncn2-c1ccc(F)c(F)c1	0	2.51µM	0	0	0	0
O=C(CN1CCOCC1)Nc1ccccc1Sc1ccccc1	0	0	0	0	0	0
O=C(Nc1nnc(-c2ccncc2)s1)C1CCCO1 (configuration not stated)	0	?	?	0	?	0
O=C(O)c1ccc(N/N=C/c2ccc(-c3ccccc3)cc2)cc1	0	-	0	0	-	-
Cc1ccc(-c2ccc(/C=C(\C#N)C(=O)Nc3cc(C)nn3-c3ccccc3)o2)cc1	0	0	0	0	0	0
CCOC(=O)CCNCc1ccc(F)cc1	0	-	0	0	-	-
Cc1ccccc1CN1C(=O)C(O)(CC(=O)c2ccncc2)c2ccccc21 (configuration not stated)	0	0	0.11µM	0	0	0
O=C(Cc1ccc(Br)cc1)NC1CCSC1=O (configuration not stated)	0	-	0	0	-	-
CCn1c(SCC(=O)c2ccc(C)cc2)nnc1-c1ccoc1C	0	31.6µM	?	0	0	0
COCCNC(=O)Cc1ccc(Br)cc1	?	0	0	0	?	0
Cc1cc(N2CCCCC2)nc(SCc2ccc(C#N)cc2)n1	0	0	1.3µM	0	0	0
FC(F)(F)c1ccccc1-n1c(CN2CCCCC2)n[nH]c1=S	0	-	-	0	-	-
O=C(/C=C/c1ccco1)N1CCC(Cc2ccccc2)CC1	0	-	20µM	0	-	-
COc1ccc(NCc2nnc(SCC(=O)c3ccc(OC)cc3)o2)cc1	0	0	16µM	0	?	0
COC(=O)c1cc(N=CC2=C(O)CC(C)(C)CC2=O)cc(C(=O)OC)c1	0	0	?	0	0	0
CC(NC(=S)NCCc1ccccc1)C(c1cccs1)N1CCN(C)CC1 (configuration not stated)	0	0	0	0	0	0
O=C(NCCc1nc2ccccc2[nH]1)/C(=C/c1ccco1)NC(=O)c1ccco1	0	0	?	0	?	0
Cc1ccc(/C=C2\CCCC3=C2NC(=S)NC3c2ccc(C)cc2)cc1 (configuration not stated)	0	32µM	?	0	0	?

Screening results deposited in PubChem BioAssay by National Center for Advancing Translational Sciences (NCATS).
